# A selection: hits, their analogues and other compounds. The true share with any hit is near 10%.
# KB-V1 cytotox: KB-V1 MDR subline cytotoxicity; AID 1347076; 400,000 compounds, 3.4% hits; KB-V1 MDR cells viability, CellTiter-Glo, 72 h; Potency, µM (doses to about 46.1 µM), usual class: cytotoxic; note: % is set by controls: 0 for no effect and ±100 for the full control effect; nearly all actives have a fitted effect of over 60% in size
#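 Following 72 h at 37 degrees C with compound, KB-V1 cell viability was read by CellTiter-Glo luminescence, medium being phenol-red-free DMEM plus 10% FBS; concentration-response parameters came from normalized, curve-fitted qHTS data.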
# RORg inh: ROR gamma (mouse) transcription inhibition; AID 2551; Potency, µM (titrated, usually from 53.6 µM), for inactives: at the highest dose activity change, negative = inhibition, usual class: inhibitors; 310,000 compounds, 5.4% hits; Drosophila S2 Gal4-RORgamma UAS-luciferase reporter, 20 h; note: % is set by controls: 0 for no effect and ±100 for the full control effect; nearly all actives have a fitted effect of over 60% in size
# Target sequence (P51450 whole entry, looked up, the tested form may be a part): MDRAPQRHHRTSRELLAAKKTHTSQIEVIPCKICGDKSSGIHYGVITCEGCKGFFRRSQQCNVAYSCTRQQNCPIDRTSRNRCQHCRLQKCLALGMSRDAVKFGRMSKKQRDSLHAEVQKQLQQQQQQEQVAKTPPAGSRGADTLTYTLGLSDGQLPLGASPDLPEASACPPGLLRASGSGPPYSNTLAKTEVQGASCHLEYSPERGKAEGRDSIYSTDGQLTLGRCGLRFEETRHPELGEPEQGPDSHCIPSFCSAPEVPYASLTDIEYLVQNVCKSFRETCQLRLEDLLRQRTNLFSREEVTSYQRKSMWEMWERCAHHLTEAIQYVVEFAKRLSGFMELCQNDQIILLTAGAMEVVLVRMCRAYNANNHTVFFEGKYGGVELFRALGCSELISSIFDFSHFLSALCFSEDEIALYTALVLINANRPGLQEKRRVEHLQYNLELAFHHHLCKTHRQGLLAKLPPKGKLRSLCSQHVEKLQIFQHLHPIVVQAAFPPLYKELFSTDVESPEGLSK
#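 Stably transfected Drosophila Schneider cells are the test system, with ROR gamma fused to Gal4 and luciferase under UAS control; luminescence is read after 20 hr of 700 uM copper sulfate induction at ambient temperature.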
# KB-3-1 cytotox: kills parental KB-3-1 adenocarcinoma cells | AID 1347075 | KB-3-1 viability, CellTiter-Glo ATP luminescence, 72 h | 400,000 compounds, 1.4% hits | Potency, µM (highest dose often 46.1 µM), hits mostly cytotoxic; note: % is set by controls: 0 for no effect and ±100 for the full control effect; nearly all actives have a fitted effect of over 60% in size
#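 Viability of parental KB-3-1 cells, measured by CellTiter-Glo luminescence, followed a 72 h incubation at 37 °C with pinned compounds in phenol-red-free DMEM containing 10% FBS.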
# Gal4-VP16 FLuc: inhibits Gal4-VP16 luciferase reporter, ROR gamma counter-screen. Potency, µM (titrated, usually from 53.6 µM), for inactives: top-dose activity, negative = inhibition, usual class: inhibitors. 310,000 compounds, 3.5% hits. Drosophila S2 Gal4-VP16 UAS-luciferase, luminescence, 20 h;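 note: Gal4-VP16 expression switched on by copper sulfate through the metallothionein promoter; % is set by controls: 0 for no effect and ±100 for the full control effect; nearly all actives have a fitted effect of over 50% in size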
# MCF10A rerep: induces DNA re-replication in MCF 10a normal breast cells; MCF 10A DNA re-replication, Hoechst nuclear intensity, 48 h; Potency, µM (series often up to 46.1 µM), inactives show at the highest dose activity, positive = re-replication, actives largely listed as activators; 350,000 compounds, 2.9% hits; note: % of control where 0% means no effect; nearly all actives have a fitted effect of over 50% in size
# SW480 rereplic: induces DNA re-replication in SW480 colon adenocarcinoma cells. SW480 DNA re-replication, Hoechst DNA content imaging, 48 h. Potency, µM (titrated, usually from 46.1 µM), for the others: at the top dose re-replication activation, usual class: activators. 340,000 compounds, 1.8% hits. AID 624297; note: % of control where 0% means no effect; nearly all actives have a fitted effect of over 55% in size
#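 Compounds, transferred as 23 nL by pin tool, were incubated with cells for 48 hr; DNA content per nucleus was then quantified by Hoechst staining and fluorescence plate imaging.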
# The depositor's hits bear a star; i = inactive; ? = inconclusive; nt = not tested or not shown; [ ] = another dose, or the depositor's remark. Calls come from the whole dose curve; as a rule, active = well fitted curve in the direction sought with a large enough effect; inconclusive = small, poorly fitted or top-dose-only effect, or another doubt; inactive = no such curve, though single readings can be large; an effect the other way counts as inactive or inconclusive. Potency is the fitted concentration of half-maximal effect.
SMILES,KB-V1 cytotox,RORg inh,KB-3-1 cytotox,Gal4-VP16 FLuc,MCF10A rerep,SW480 rereplic
Cc1cccc(C)c1NC(=S)NC(C)CCc1ccccc1 (centres undefined),?,2.2µM*,i,4.5µM*,4%,9%
Cc1cc(C)cc(NC(=O)c2cc(S(=O)(=O)NCc3ccco3)ccc2F)c1,i,-18%,i,10µM*,?,?
Cc1cccc(/C=N/NC(=O)c2cc(C)nc3ccccc23)n1,?,11µM*,i,?,0%,-5%
O=C1C=C(NCc2ccccc2)c2ccccc2C1=O,?,16µM*,?,?,?,18µM*
COc1ccc(CCN(C)c2ncnc3sccc23)cc1OC,i,?,i,-7%,0.82µM*,?
O=C1/C(=N\S(=O)(=O)c2cccs2)C([n+]2ccc(CCCc3ccccc3)cc2)=C([O-])c2ccccc21,?,-19%,i,?,11%,?
Cc1ccc(Nc2nc(N)c([N+](=O)[O-])c(N3CCOCC3)n2)cc1C,i,?,i,-14%,14%,9%
COc1ccc(C(=O)/C=C/c2cc(OC)c(O)c(OC)c2)c(F)c1,?,?,?,?,?,27%
COc1cccc(-n2c(=O)c3sc4ccccc4c3n(CC(=O)Nc3ccccc3OC)c2=O)c1,i,nt,i,nt,nt,nt
COC(=O)c1cc(NC2(c3ccccc3)C(=O)c3ccccc3C2=O)cc(C(=O)OC)c1,?,nt,i,nt,nt,nt
O=C1CCNc2ccc(-c3ccccc3)cc21,i,-3%,i,-9%,23µM*,26%
OC(c1cccnc1)c1nc(-c2cccc(F)c2)cs1 (centres undefined),i,nt,i,nt,nt,nt
Cc1ccc(/C=N/NC(=O)c2cc(C)oc2C)cc1,?,-42%,?,?,?,4.6µM*
CN(C(=O)c1cnc(N2CCOCC2)c2ccccc12)c1ccccc1F,i,nt,i,nt,nt,nt
C/C(=N\NC(=O)Cc1ccc(Cl)cc1)c1ccccc1O,?,0.28µM*,?,0.32µM*,5%,15µM*
C[C@@H](NC(=O)c1nc[nH]c1C(=O)N1CCN(c2ccccc2)CC1)c1ccccc1,i,nt,i,nt,15%,-10%
CC1CCCN(c2nc(-c3cccnc3)nc3scc(-c4ccccc4)c23)C1 (centres undefined),?,?,i,?,23µM*,1%
CC(OCc1ccccc1)C(NC(=O)OC(C)(C)C)C(=O)NC1COC2CC(n3ccc(=O)[nH]c3=O)OC12 (centres undefined),nt,-1%,nt,-14%,nt,nt
CCN(CC)CCNC(=O)c1ccc(NC(=O)c2ccc(-n3cncn3)c([N+](=O)[O-])c2)cc1,?,nt,i,nt,nt,nt
CCOc1ccc(-n2c(C)nc3cc(C(=O)NCc4ccc5c(c4)OCO5)ccc32)cc1,13µM*,28%,?,4%,18%,2%
COCCNC(=S)N/N=C(\C)c1cccc(OC)c1,i,4µM*,i,?,-15%,0%
O=C(NCc1cc([N+](=O)[O-])ccc1O)c1cccnc1Sc1ccccc1Cl,i,3.5µM*,?,2.8µM*,3%,-6%
CCC(=O)Nc1cc(-c2nc3cc(C)cc(C)c3o2)ccc1C,i,nt,i,nt,nt,nt
Cc1cccc(C)c1OCC(O)CN1CCc2ccccc2C1 (centres undefined),i,nt,i,nt,2%,1%
COc1ccc(/C=N/Nc2nonc2N)c(OC)c1,4.1µM*,18%,?,-3%,-4%,?
SMILES,KB-V1 cytotox,RORg inh,KB-3-1 cytotox,Gal4-VP16 FLuc,MCF10A rerep,SW480 rereplic
O=CN1CCN(C(=S)NC(=O)c2ccc(Cl)cc2)CC1,i,nt,i,nt,-5%,-4%
Cc1ccc(-n2nc(C)c3c(C)cc(=O)n(CC(=O)NC(C)c4ccccc4)c32)cc1 (centres undefined),i,nt,i,nt,nt,nt
O=C(NC1CCCCC1)C(c1ccc2ncccc2c1)N(Cc1ccc2c(c1)OCO2)C(=O)c1cccs1 (centres undefined),?,?,i,-12%,-4%,-6%
COc1ccc(CCNC(=O)Nc2ccc3c(c2)c(=O)n(C)n3Cc2ccc(F)cc2)cc1OC,i,nt,i,nt,nt,nt
O=C1c2cccc3cccc(c23)C(=O)N1CC1CCN(CC(O)COc2ccc3ccccc3c2)CC1 (centres undefined),i,27%,?,-9%,?,?
COc1ccc2sc(N(CCCN(C)C)C(=O)c3ccc(S(=O)(=O)N4CCc5ccccc5C4)cc3)nc2c1,23µM*,nt,?,nt,?,30%
CC1OCC23CC[C@@]4(C)CCC(C)(C)C[C@H]4[C@]2(C)CCC12C3CC[C@@]1(C)C2C(=O)CC(=O)[C@@H]1C (some centres undefined),nt,0%,nt,1%,nt,nt
COC(=O)CCSc1nc(N2CCOCC2)c2c(c1C#N)CC(C)(C)OC2,i,-1%,i,22%,-4%,0%
Cc1ccc(S(=O)(=O)NCC23C=CC(O2)C2C(=O)N(c4ccccc4)C(=O)C23)cc1 (centres undefined),i,8.9µM*,i,?,4%,?
C#CC(=O)N(c1cc(OC)ccc1OC)C(C(=O)NC1CCCC1)c1cccs1 (centres undefined),?,4.5µM*,15µM*,7.1µM*,26%,0.15µM*
COc1ccccc1Cn1c(=S)[nH]c2ccc(F)cc2c1=O,i,16µM*,i,11µM*,2%,-2%
CCOC(=O)c1ccc(CNC(=O)c2cc(C(C)(C)C)oc2C)o1,i,6.3µM*,i,?,17%,-2%
CCOC(=O)c1c(NC(=O)CNCC(O)CO)sc(C)c1C (centres undefined),i,-2%,i,8%,-12%,-2%[9.22 µM]
O=C(CSc1n[nH]c(-c2ccccn2)n1)Nc1ccc(F)cc1,?,7.9µM*,?,?,?,3.3µM*
O=CNc1ccc(/C=C/c2ccnc3ccccc23)cc1,i,nt,i,nt,nt,nt
O=c1c(Br)c(Br)cnn1-c1ccccc1,?,3.2µM*,?,5µM*,?,-8%
CCOc1cc(Br)c(C=O)cc1OCC,i,26%,?,3%,?,13µM*
C=CCCC(=O)Nc1nc(C)c(-c2csc(Nc3cc(OC)ccc3OC)n2)s1,i,29%,?,-13%,?,23µM*
Cc1ccccc1NC(=O)COC(=O)c1ccccc1OCC(=O)Nc1ccc(Br)cc1,i,nt,i,nt,nt,nt
Cc1cc(-c2nc3ccccc3[nH]2)ccc1N,i,?,?,?,2%,-2%
CCCCN(Cc1ccccc1)S(=O)(=O)c1ccc2c(c1)CC(C)N2C(=O)CC (centres undefined),i,nt,?,nt,nt,nt
CCCCN1CN(Cc2ccccc2)CNC1=S,?,4.5µM*,i,5µM*,-2%,-7%
CC[C@H](C)[C@H](NC(=O)[C@H](CCCNC(=N)N)NC(=O)[C@@H]1CCCN1C(=O)[C@H](Cc1ccccc1)NC(=O)[C@H](Cc1cnc[nH]1)NC(=O)[C@H](CCCNC(=N)N)NC(=O)[C@@H](NC(=O)[C@H](C)NC(=O)[C@H](CCC(=O)O)NC(=O)[C@H](CC(N)=O)NC(=O)[C@@H](N)CCCCN)C(C)C)C(=O)N[C@@H](Cc1c[nH]c2ccccc12)C(=O)N[C@@H](CC(C)C)C(=O)O,nt,0%,nt,3%,nt,nt
